# Test results from the supplement of paper PMC10849652.
# The full data set covers some 7,900 targets. This sample favours those with a hit. About 0.6% of all pairs of compound and target were hits. Values without a mark were called inactive.
# Legend:
# Experiment in all cases: log2 fold change, soluble protein after heating vs DMSO (PISA); higher = thermal stabilisation; K562 cells, 10 uM, 30 min; active = over 0.2 and 3.5 SD of the protein, either way, in both replicates (recomputed)
# [1] = compound: CC1=C(C=C(C=C1)NC(=O)C2=CC(=CC=C2)C(C)(C)C#N)NC3=CC4=C(C=C3)N=CN(C4=O)C
# Procedure, shortened: (§1)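 K562 cells at 2×10^6 cells/mL were treated for 30 min with 10 μM compound, and aliquots were heated for 3 min over 48°C-58°C before pooling. Extraction used PBS with 0.5% NP-40 at 4°C, and soluble protein was the supernatant after 21,000xg for 90 min, measured by TMTpro 16plex LC-MS/MS with channel sums equalised. Thermal stability values, relative to control samples and from duplicates, are log2 fold changes.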
# [2] = compound: CC1=C(C=C(C=C1)NC(=O)C2=CC(=CC=C2)N(C)C)NC(=O)C3=CC=C(C=C3)O
# Procedure, shortened: as §1
# [3] = compound: CC1=CC=C(C=C1)SC2=C3C=C(SC3=CN=C2)C(=O)N
# Procedure, shortened: as §1
# [4] = compound: CC1=NC(=CC=C1)C2=C(N=C(N2)C(C)(C)C)C3=CC4=NC=CN=C4C=C3
# Procedure, shortened: as §1
# Nexturastat A = compound: CCCCN(Cc1ccc(C(=O)NO)cc1)C(=O)Nc1ccccc1 [Nexturastat A]
# Procedure, shortened: as §1
# vemurafenib = compound: CCCS(=O)(=O)Nc1ccc(F)c(C(=O)c2c[nH]c3ncc(-c4ccc(Cl)cc4)cc23)c1F [vemurafenib]
# Procedure, shortened: as §1
# [5] = compound: CCCS(=O)(=O)Nc1ccc(F)c(C(=O)c2c[nH]c3ncc(Cl)cc23)c1F
# Procedure, shortened: as §1
# [6] = compound: CCCc1cc(C)[nH]c(=O)c1CNC(=O)c1cc(-c2ccnc(N3CCN(C)CC3)c2)cc2c1cnn2C(C)C
# Procedure, shortened: as §1
# givinostat = compound: CCN(CC)Cc1ccc2cc(COC(=O)Nc3ccc(C(=O)NO)cc3)ccc2c1 [givinostat]
# Procedure, shortened: as §1
# barasertib = compound: CCN(CCCOc1ccc2c(Nc3cc(CC(=O)Nc4cccc(F)c4)[nH]n3)ncnc2c1)CCOP(=O)(O)O [barasertib]
# Procedure, shortened: as §1
# [7] = compound: CC[C@@H]1C(=O)N(C)c2cnc(Nc3ccc(C(=O)NC4CCN(C)CC4)cc3OC)nc2N1C1CCCC1
# Procedure, shortened: as §1
# volasertib = compound: CC[C@@H]1C(=O)N(C)c2cnc(Nc3ccc(C(=O)N[C@H]4CC[C@H](N5CCN(CC6CC6)CC5)CC4)cc3OC)nc2N1C(C)C [volasertib]
# Procedure, shortened: as §1
# [8] = compound: CC[C@H](C)N1C=C(C2=C(C=C(C=C21)C3=CN=C(C=C3)N4CCNCC4)C(=O)NCC5=C(C=C(NC5=O)C)C)C
# Procedure, shortened: as §1
# epoxomicin = compound: CC[C@H](C)[C@@H](C(=O)N[C@@H]([C@@H](C)O)C(=O)N[C@@H](CC(C)C)C(=O)[C@]1(CO1)C)NC(=O)[C@H]([C@@H](C)CC)N(C)C(=O)C [epoxomicin]
# Procedure, shortened: as §1
# [9] = compound: CCn1c(C(=O)N(C2CC2)C2CC2)cc2c3c(ncn3C)c(Nc3cc(C)n(C)n3)nc21
# Procedure, shortened: as §1
# [10] = compound: CCn1cc(-c2ccnc3[nH]c(-c4cccc(CN(C)C)c4)cc23)c(-c2ccc(NC(=O)N(C)C)cc2)n1
# Procedure, shortened: as §1
# [11] = compound: CN(C)CC(=O)Nc1ccc2[nH]c(=O)c3ccccc3c2c1
# Procedure, shortened: as §1
# rosiglitazone = compound: CN(CCOC1=CC=C(C=C1)C[C@H]2C(=O)NC(=O)S2)C3=CC=CC=N3 (racemic) [rosiglitazone]
# Procedure, shortened: as §1
# [12] = compound: CN1C2=C(C3=C1C(=O)N(N=C3)CC4=CC(=CC=C4)N)SC(=C2)S(=O)C
# Procedure, shortened: as §1
# [13] = compound: CN1CCC(CNc2ccc3ncc(-c4cccc(OC(F)(F)F)c4)n3n2)CC1
# Procedure, shortened: as §1
# UniProt Q92544, sequence (Q92544 whole entry, looked up): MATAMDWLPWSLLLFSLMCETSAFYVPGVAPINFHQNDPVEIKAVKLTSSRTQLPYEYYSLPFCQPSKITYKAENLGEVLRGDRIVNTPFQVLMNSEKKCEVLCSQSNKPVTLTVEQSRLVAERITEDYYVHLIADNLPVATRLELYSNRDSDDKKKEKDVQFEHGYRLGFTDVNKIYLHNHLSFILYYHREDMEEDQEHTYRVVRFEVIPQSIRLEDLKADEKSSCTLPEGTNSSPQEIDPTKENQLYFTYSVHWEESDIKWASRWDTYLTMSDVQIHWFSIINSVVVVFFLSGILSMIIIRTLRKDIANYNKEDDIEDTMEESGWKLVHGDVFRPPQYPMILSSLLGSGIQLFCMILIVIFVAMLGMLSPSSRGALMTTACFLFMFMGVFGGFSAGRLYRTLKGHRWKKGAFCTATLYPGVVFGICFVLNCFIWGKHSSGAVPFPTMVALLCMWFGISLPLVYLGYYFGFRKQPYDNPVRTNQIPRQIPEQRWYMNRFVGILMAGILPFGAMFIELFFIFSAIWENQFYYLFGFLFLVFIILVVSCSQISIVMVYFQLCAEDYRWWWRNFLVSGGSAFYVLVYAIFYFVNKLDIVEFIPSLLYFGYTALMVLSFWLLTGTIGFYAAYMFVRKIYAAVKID
# UniProt P42229, sequence (P42229 whole entry, looked up): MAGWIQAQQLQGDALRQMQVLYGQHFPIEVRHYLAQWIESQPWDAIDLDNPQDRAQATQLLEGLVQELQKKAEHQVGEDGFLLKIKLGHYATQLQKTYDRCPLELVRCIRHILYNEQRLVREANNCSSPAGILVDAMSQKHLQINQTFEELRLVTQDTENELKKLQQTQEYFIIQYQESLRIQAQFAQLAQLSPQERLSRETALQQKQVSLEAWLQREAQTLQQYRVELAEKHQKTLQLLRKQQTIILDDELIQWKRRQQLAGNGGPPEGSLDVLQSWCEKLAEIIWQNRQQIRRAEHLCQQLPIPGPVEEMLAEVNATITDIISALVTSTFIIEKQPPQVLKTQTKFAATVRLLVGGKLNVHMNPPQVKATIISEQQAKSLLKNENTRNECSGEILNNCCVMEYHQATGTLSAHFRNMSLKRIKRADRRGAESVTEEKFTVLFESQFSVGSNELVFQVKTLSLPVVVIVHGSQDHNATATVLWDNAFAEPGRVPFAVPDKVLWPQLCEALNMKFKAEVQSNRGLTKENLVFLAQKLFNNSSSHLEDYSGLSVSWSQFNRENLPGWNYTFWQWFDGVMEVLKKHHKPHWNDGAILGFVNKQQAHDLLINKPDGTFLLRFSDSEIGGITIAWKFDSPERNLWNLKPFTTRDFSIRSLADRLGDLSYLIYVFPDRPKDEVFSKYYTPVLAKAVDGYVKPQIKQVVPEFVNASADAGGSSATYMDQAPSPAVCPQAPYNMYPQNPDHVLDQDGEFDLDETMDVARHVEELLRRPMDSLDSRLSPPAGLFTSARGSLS
# UniProt Q9Y5W9, sequence (Q9Y5W9 whole entry, looked up): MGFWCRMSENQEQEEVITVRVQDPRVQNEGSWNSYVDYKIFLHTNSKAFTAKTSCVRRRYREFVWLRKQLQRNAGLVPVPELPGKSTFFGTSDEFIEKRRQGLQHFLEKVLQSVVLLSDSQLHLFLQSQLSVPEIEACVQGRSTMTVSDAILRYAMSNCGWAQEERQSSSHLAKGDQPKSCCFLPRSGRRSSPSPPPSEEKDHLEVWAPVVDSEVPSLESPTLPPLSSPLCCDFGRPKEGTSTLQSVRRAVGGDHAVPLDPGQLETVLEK
# UniProt Q6YHU6, sequence (Q6YHU6 whole entry, looked up): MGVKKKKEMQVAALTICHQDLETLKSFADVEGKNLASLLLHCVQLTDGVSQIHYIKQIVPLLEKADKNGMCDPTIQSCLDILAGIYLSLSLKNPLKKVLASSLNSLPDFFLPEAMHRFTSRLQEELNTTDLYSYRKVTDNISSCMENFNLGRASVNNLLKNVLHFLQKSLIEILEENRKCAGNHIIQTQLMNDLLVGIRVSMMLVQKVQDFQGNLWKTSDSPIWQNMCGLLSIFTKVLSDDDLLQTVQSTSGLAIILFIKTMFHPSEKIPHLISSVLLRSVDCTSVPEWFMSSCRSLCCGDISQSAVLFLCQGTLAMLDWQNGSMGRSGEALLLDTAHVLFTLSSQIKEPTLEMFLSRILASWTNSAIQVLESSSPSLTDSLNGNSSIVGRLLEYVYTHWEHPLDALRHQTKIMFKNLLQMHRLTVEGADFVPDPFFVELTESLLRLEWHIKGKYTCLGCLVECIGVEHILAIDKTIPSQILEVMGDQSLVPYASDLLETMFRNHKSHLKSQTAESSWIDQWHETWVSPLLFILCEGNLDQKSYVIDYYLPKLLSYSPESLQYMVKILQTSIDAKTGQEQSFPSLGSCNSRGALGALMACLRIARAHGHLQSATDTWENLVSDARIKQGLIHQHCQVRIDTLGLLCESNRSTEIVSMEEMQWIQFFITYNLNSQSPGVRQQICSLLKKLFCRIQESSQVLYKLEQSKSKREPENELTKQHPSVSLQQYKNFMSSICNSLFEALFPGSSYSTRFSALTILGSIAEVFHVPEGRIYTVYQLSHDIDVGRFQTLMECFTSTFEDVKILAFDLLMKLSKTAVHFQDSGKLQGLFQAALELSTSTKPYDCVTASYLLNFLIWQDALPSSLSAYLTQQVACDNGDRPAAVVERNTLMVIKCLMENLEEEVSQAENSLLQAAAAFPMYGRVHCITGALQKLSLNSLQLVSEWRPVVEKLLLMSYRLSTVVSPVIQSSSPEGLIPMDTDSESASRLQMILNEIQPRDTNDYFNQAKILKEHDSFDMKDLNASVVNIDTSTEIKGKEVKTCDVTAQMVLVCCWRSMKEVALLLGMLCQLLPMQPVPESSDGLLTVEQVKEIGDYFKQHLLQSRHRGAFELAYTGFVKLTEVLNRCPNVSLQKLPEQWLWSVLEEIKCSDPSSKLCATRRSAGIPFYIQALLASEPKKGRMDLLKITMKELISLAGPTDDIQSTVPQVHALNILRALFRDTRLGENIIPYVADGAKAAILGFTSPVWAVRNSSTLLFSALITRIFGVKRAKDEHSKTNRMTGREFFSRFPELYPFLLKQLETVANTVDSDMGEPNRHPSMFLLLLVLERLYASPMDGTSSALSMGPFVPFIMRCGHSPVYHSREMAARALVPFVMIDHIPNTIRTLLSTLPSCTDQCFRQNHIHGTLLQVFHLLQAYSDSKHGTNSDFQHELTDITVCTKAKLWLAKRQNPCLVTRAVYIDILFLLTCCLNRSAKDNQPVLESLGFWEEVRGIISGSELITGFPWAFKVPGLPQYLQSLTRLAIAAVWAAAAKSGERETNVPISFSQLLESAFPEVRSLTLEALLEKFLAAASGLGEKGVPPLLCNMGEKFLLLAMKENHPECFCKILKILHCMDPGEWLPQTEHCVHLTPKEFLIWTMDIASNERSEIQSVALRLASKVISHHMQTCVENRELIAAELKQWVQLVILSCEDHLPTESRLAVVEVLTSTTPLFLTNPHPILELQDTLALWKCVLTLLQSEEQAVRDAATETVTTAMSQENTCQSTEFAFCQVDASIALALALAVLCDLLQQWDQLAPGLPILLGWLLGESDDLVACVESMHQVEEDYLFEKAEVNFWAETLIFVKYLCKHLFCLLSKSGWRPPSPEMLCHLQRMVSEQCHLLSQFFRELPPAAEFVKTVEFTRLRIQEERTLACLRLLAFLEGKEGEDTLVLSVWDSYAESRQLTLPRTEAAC
# UniProt Q16385, sequence (Q16385 whole entry, looked up): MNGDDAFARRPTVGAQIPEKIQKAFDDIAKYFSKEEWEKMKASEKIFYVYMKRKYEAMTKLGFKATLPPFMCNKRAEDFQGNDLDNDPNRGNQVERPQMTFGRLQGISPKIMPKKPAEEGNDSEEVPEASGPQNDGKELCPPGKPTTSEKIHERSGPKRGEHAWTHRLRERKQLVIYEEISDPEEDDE
# UniProt Q96CW6, sequence (Q96CW6 whole entry, looked up): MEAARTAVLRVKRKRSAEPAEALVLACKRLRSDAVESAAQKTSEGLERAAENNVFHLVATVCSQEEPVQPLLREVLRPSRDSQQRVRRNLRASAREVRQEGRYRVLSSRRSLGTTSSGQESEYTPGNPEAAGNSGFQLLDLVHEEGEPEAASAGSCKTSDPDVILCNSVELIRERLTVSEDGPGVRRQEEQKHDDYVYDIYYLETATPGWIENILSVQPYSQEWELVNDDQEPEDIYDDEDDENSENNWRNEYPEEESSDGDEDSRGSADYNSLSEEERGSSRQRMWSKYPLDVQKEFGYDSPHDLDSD
# UniProt Q9NXE4, sequence (Q9NXE4 whole entry, looked up): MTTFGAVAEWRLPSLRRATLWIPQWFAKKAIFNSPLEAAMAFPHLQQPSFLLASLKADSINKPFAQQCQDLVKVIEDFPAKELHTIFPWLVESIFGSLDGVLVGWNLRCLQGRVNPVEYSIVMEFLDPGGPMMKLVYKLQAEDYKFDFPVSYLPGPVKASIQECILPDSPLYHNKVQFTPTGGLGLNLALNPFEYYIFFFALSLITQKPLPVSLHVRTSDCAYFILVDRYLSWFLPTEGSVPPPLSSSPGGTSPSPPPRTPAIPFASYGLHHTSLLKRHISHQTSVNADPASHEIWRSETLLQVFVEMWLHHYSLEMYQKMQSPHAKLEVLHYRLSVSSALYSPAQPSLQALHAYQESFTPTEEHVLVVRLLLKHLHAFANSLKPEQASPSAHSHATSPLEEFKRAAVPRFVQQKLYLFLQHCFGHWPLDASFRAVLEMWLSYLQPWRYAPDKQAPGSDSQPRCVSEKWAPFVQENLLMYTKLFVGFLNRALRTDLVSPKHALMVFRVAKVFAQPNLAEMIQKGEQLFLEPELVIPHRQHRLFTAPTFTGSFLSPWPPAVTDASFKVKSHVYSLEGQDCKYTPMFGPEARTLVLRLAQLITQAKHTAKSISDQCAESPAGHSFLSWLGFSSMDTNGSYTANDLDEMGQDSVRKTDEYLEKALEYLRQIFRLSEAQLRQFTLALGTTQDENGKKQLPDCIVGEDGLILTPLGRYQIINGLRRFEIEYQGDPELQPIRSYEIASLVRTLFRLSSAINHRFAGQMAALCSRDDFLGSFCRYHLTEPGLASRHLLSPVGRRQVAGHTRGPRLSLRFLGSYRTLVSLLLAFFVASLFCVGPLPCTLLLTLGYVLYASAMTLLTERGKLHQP
Target,log2 fold change [1],log2 fold change [2],log2 fold change [3],log2 fold change [4],log2 fold change (Nexturastat A),log2 fold change (vemurafenib),log2 fold change [5],log2 fold change [6],log2 fold change (givinostat),log2 fold change (barasertib),log2 fold change [7],log2 fold change (volasertib),log2 fold change [8],log2 fold change (epoxomicin),log2 fold change [9],log2 fold change [10],log2 fold change [11],log2 fold change (rosiglitazone),log2 fold change [12],log2 fold change [13]
TIMM29 (UniProt Q9BSF4),-0.007,-0.015,-0.023,-0.102,-0.037,-0.031,0.033,0,0.014,0.004,0.044,-0.071,0.019,-0.013,0.027,-0.035,0,-0.016,-0.103,0.062
THADA (UniProt Q6YHU6),0.03,-0.038,0.019,-0.01,-0.021,0.038,0.06,0.039,-0.006,0.07,-0.003,-0.017,0.011,-0.007,0,0.057,0.051,0.076,-0.019,-0.146
TIPRL (UniProt O75663),0.011,-0.017,0.007,0.013,-0.05,0.022,0.046,0.02,0.032,-0.007,-0.061,-0.23 (active),0.072,0.025,-0.012,-0.057,0.032,0.085,0.021,-0.214
TJP2 isoform 7 (UniProt Q9UDY2),-0.017,-0.006,0.007,-0.014,0.048,0.09,0.101,-0.194,0.071,0.102,-0.128,-0.298,-0.018,0.01,-0.041,-0.083,0.015,0.07,-0.021,-0.094
SNX5 (UniProt Q9Y5X3),0.001,0.015,0.009,0.039,-0.074,0.009,0.035,-0.031,0.013,0.04,-0.136,-0.129,0.076,0.05,-0.026,-0.099,0.027,0.069,-0.001,-0.289 (active)
SMC5 (UniProt Q8IY18),-0.038,-0.067,-0.017,-0.032,-0.014,0.043,-0.033,-0.02,-0.033,-0.048,0.042,0.054,-0.009,0.018,-0.023,-0.025,0.033,0,0.005,0.037
TANK (UniProt Q92844),-0.076,0.059,0.007,0.028,-0.047,-0.031,-0.018,0.065,0.013,0.089,0.057,-0.105,-0.064,-0.021,-0.074,0.074,-0.012,-0.012,-0.117,-0.072
SNX11 (UniProt Q9Y5W9),-0.008,0.012,-0.003,0.043,0.014,0.043,0.025,0.022,-0.006,0.019,-0.167,-0.324,0.066,-0.031,-0.097,-0.022,-0.024,-0.007,0.167,-0.646 (active)
SURF2 (UniProt Q15527),0.022,-0.007,0.035,-0.027,0.033,-0.037,-0.002,-0.029,0.013,0.035,-0.002,-0.046,0.014,0.04,-0.008,-0.078,0.037,0,-0.043,0.024
STOM (UniProt P27105),-0.035,0.025,-0.041,-0.002,0.007,0.01,-0.053,-0.092,0.005,-0.017,0.087,0.096,-0.08,-0.006,0.009,-0.164,-0.057,-0.065,0.085,0.317 (active)
TM9SF4 (UniProt Q92544),0.084,-0.022,0.014,-0.012,-0.029,0.031,0.073,0.034,0.054,0.004,-0.225,-0.484 (active),0.024,-0.055,0.035,0.052,0.001,0.082,-0.05,-0.084
SLC7A6OS (UniProt Q96CW6),-0.065,-0.033,-0.042,-0.075,-0.031,-0.015,0.013,-0.025,0.017,0.01,-0.027,-0.084,-0.042,0.01,-0.07,-0.038,0.004,-0.06,-0.05,0.055
SMPD4 isoform 4 (UniProt Q9NXE4),0.022,-0.011,0.075,0.112,0.075,0.02,0.058,-0.034,0.066,0.13,-0.067,-0.076,0.068,-0.008,-0.049,-0.081,0.036,0.075,-0.075,-0.32 (active)
SSX2 (UniProt Q16385),0.021,-0.013,0.011,0.073,-0.254 (active),0.046,0.035,-0.016,-0.099,0.018,-0.046,-0.102,0.071,0.131,0.007,-0.036,0.007,0.045,-0.06,0.021
SNW1 (UniProt Q13573),-0.035,0.041,-0.017,0,0.074,-0.04,-0.017,-0.045,-0.041,-0.02,0.094,0.078,-0.052,-0.012,0.03,0.044,-0.027,-0.047,0,0.078
STAT5A (UniProt P42229),-0.033,-0.113,0.072,0.011,-0.009,0.067,0.067,0.141,0.156,0.096,-0.225,-0.633 (active),0.121,0.072,-0.072,0.041,0.074,0.056,-0.005,-0.109
